This is an account of results in PubChem BioAssay.

Values joined by “and” are separate entries in the source; they are usually repeats but may differ in a detail not shown here. Equal values may be shown once. Records with an inconclusive call do not appear. Active and inactive are the calls of the source.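 Rule for the calls, unless noted: active = at least 20% inhibition of 6-phosphogluconate dehydrogenase activity; inactive = the rest.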

In assay [1] the target is 6-phosphogluconate dehydrogenase, decarboxylating (Homo sapiens) (UniProt P52209). As to the kind of experiment: 6PGD enzyme inhibitors, primary screen, biochemical, human, recombinant enzyme, NADPH absorbance (AID 1159550). The settings on record: recombinant 6PGD, NADPH absorbance 341 nm; at 10 µM; stronger effect = higher value.
Assay [2] is described as follows: sensitizers of A549 cells to miR-34 induction, primary screen, imaging, A549 dox-inducible miR-34, nuclei and caspase counts (AID 1347080;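 active = compounds whose cell count with miR-34 switched on is under 0.7 times the count with it off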). Conditions: A549 miR-34 inducible, Hoechst nuclei count, 48 h.
Assay [3] has as its target Mitogen-activated protein kinase 7 (Homo sapiens) (UniProt Q13164). Kind of assay: ERK5 transactivation activators in reporter cells, primary screen, cell-based, HTS (AID 1508626;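 active = luciferase signal above three times the same-plate solvent-only control wells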;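 note: luciferase driven by Gal4-ERK5 fusion binding five Gal4 sites before minimal TATA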). Conditions: HeLa Gal4-ERK5 transactivation, 18 h, at 5 µM, stronger effect = higher value.
In assay [4] the target is NAD(+) hydrolase SARM1 (Homo sapiens) (UniProt Q6SZW1). As to the kind of experiment: SARM1 TIR NADase inhibitors, cell lysate, NAD-Glo luminescence (AID 1508614;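 active = compound whose remaining NAD level is above about 45 nM, limit read from the data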;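 note: higher remaining NAD means stronger inhibition of SARM1 NADase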). Conditions: SAM-TIR HEK293T lysate NADase, at 1 µM, stronger effect = higher value.
Assay [5] can be described thus: survival rescue of mitochondrial mutant cells in low glucose, primary screen, MELAS cybrids, Rieske KO mouse fibroblasts, CellTiter-Glo (AID 1508586;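 active = mean z-score across replicates of 1.96 or higher in either the MELAS or the Rieske mutant cell line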;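 note: z relative to plate mean and SD of compound and empty wells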). In general terms: ATP-based viability assays read luminescence as a measure of living cells.
Assay [6] is described as follows: liver-stage malaria parasite growth inhibition, primary screen, cell-based, HepG2, luciferase luminescence, HepG2 viability (AID 624349; in the data active = parasite load remaining mostly below about 12%, no sharp cut-off; inactive = mostly above about 10%;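 note: 100% = mean of DMSO negative control wells on the same plate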). Conditions: P. berghei liver stage in HepG2, luciferase luminescence, concentration not given here; parasite load remaining: stronger effect = lower value; viability: measured here: HepG2 viability without parasites.
Assay [7] concerns the target ATP-dependent translocase ABCB1 (Homo sapiens) (UniProt P08183). As to the kind of experiment: MDR1 (ABCB1) efflux transporter inhibition, cell-based (AID 377; in the data active = fluorescence slope change above about 50%). The settings on record: MDR1-expressing cells, fluorescent substrate accumulation slope; stronger effect = higher value; concentration not given here.
Assay [8] in a line: hESC survival regulators, cell-based (AID 493140; call rule not given here;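 note: cells exposed to compounds for four days before counting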). The settings on record: human embryonic stem cell survival screen; stronger effect = higher value.
Setting [9] is: stronger effect = lower value, cell number ratio, induced over uninduced.
Where [10] appears, read: measured here: relative caspase fold change +Dox/-Dox.
Setting [11] is: measured here: total cells with miR-34 induction, stronger effect = lower value.
Setting [12] is: measured here: total cells without miR-34 induction.

Sequence of NAD(+) hydrolase SARM1 (Homo sapiens) (Q6SZW1 whole entry, looked up): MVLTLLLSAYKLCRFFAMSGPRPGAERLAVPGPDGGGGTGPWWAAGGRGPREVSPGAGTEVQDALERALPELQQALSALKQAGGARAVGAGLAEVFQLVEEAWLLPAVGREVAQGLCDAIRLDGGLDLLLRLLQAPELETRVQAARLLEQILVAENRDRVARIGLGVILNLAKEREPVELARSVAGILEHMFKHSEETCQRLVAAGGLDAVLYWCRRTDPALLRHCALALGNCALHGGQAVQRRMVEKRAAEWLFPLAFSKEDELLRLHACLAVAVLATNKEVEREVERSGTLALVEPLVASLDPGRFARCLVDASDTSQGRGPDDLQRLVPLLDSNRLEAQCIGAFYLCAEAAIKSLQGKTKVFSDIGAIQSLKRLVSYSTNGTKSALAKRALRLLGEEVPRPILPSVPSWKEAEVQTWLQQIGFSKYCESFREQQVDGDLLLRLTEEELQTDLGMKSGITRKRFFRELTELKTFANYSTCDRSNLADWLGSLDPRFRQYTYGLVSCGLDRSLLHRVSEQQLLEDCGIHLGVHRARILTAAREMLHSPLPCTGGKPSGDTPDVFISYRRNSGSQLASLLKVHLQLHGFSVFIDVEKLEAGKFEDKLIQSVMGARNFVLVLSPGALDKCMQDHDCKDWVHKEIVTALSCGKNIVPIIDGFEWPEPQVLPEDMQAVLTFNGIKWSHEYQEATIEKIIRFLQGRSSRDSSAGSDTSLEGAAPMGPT
Sequence of Mitogen-activated protein kinase 7 (Homo sapiens) (Q13164 whole entry, looked up, the tested form may be a part): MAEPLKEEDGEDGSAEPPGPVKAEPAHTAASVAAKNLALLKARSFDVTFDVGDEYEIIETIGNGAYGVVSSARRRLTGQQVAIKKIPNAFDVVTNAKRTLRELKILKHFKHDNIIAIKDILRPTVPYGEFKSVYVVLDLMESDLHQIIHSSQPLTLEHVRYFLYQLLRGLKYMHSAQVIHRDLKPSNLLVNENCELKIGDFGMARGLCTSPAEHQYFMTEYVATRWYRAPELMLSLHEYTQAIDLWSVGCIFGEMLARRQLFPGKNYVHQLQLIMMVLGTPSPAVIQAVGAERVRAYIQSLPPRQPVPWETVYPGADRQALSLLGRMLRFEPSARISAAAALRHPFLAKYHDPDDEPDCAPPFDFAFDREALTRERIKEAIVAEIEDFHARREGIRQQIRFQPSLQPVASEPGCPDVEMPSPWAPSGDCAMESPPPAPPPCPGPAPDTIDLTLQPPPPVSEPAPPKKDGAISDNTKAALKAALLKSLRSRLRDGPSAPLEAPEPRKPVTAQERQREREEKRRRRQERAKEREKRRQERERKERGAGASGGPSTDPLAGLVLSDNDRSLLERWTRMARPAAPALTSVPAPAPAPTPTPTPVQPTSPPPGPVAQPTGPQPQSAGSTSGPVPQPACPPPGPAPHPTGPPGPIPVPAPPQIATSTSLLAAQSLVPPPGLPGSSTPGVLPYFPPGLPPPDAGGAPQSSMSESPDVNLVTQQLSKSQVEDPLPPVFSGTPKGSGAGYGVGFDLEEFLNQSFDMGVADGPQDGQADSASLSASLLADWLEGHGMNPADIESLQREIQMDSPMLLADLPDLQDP
Sequence of 6-phosphogluconate dehydrogenase, decarboxylating (Homo sapiens) (P52209 whole entry, looked up): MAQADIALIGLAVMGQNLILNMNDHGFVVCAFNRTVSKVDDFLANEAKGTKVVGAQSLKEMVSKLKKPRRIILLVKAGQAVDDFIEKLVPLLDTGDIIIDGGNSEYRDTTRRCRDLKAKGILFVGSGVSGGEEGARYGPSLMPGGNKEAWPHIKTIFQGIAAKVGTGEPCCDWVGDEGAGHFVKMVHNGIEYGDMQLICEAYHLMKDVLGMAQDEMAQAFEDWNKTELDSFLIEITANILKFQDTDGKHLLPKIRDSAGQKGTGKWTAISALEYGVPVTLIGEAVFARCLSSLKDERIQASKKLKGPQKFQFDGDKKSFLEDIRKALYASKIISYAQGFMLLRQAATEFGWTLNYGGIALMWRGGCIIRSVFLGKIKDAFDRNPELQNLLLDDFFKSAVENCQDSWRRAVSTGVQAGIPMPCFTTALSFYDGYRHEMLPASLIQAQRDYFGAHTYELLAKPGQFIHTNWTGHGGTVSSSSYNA
Sequence of ATP-dependent translocase ABCB1 (Homo sapiens) (P08183 whole entry, looked up): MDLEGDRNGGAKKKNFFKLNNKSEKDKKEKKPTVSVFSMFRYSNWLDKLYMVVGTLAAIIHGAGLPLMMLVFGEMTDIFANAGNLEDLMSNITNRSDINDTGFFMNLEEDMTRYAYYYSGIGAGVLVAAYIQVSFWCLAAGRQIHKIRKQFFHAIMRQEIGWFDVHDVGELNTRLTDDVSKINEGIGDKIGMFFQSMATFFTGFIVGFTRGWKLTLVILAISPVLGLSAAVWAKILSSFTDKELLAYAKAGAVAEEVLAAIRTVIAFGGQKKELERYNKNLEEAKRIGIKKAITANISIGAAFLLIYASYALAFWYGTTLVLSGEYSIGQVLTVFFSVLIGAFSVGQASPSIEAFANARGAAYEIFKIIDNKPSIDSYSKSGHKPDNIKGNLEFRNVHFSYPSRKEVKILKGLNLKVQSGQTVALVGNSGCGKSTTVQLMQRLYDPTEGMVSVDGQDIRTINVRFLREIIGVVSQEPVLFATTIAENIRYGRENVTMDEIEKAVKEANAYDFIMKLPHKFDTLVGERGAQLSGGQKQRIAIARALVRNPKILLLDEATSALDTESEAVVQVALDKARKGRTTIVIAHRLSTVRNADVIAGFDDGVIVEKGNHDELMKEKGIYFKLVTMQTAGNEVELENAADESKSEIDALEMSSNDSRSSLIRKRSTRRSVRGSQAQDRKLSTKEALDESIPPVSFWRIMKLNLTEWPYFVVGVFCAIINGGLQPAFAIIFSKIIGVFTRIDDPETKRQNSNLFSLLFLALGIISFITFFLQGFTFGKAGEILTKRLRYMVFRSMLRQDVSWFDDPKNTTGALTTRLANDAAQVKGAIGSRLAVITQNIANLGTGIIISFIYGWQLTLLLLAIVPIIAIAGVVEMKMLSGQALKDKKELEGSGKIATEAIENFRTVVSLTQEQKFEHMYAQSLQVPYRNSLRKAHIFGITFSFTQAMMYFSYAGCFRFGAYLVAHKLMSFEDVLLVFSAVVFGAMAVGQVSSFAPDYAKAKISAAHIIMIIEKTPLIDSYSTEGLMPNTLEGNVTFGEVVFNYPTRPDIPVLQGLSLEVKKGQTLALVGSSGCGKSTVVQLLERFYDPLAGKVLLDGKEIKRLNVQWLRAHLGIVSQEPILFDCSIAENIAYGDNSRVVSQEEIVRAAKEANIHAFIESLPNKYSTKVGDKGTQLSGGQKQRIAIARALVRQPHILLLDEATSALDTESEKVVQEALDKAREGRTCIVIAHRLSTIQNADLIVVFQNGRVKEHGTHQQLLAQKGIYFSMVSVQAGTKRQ

On to `CCCCC[C@@H](O)[C@H]1C(=O)O[C@H](C)[C@@H](O)/C=C/C=C/C=C/C=C/C=C(\C)[C@@H](O)C[C@H](O)C[C@H](O)C[C@H](O)C[C@H](O)C[C@H](O)C[C@@H]1O`, for which, in assay [1], the inhibition (as a rule, the relative decrease from the control value, in per cent) is 6.12% (inactive). In addition, the values for the fold change in assay [2] (setting [9]) and in assay [2] (setting [10]) were 1.04 (inactive) and 1.06, respectively. Moreover, the cell count amounted to 6150 in assay [2] (setting [11]) and 5900 in assay [2] (setting [12]). In addition, the luciferase signal in assay [3] is 72 AU (inactive).
Turning to `C[N+](C)(C)CCOP(=O)([O-])OP(=O)(O)OC[C@H]1O[C@@H](n2ccc(N)nc2=O)[C@H](O)[C@@H]1O`, the inhibition in assay [1] is -4.56% (inactive). Also, in assay [4], the remaining NAD was 10 nM (inactive). Further, the luciferase signal in assay [3] was 76 AU (inactive).
As for `CC(=O)OCC(=O)[C@@]12OC3(CCCC3)O[C@@H]1C[C@H]1[C@@H]3CCC4=CC(=O)C=C[C@]4(C)[C@@]3(F)[C@@H](O)C[C@@]12C`, in assay [1], the inhibition was 2.31% (inactive). The z-score in assay [5] (MELAS cybrid survival, CellTiter-Glo 48 h, stronger effect = higher value) is 0.316 (inactive); in assay [5] (Rieske KO mouse fibroblast survival, CellTiter-Glo 72 h), 0.335. Further, the remaining NAD in assay [4] was 10 nM (inactive). Besides, the luciferase signal in assay [3] was 44 AU (inactive).
Take `O=C(O)c1cc(O)c2c(c1)[C@H]([C@H]1c3cc(C(=O)O)cc(O)c3C(=O)c3c(O[C@@H]4O[C@H](CO)[C@@H](O)[C@H](O)[C@H]4O)cccc31)c1cccc(O[C@@H]3O[C@H](CO)[C@@H](O)[C@H](O)[C@H]3O)c1C2=O`: the inhibition in assay [1] was 6.02% (inactive). The remaining NAD in assay [4] was 11 nM (inactive). In addition, the luciferase signal in assay [3] is 76 AU (inactive).
On to `CC(=O)N[C@@H](CC(=O)O)C(=O)O`, for which, in assay [6], the parasite load remaining was 117% (inactive). For the same molecule, the viability (as a rule, a read-out of living cells in per cent, often relative to untreated cells) in assay [6] stood at 106%. Also, the inhibition in assay [1] is 3.38% (inactive). Moreover, the values for the fold change in assay [2] (setting [9]) and in assay [2] (setting [10]) were 0.841 (inactive) and 1.57, respectively. The results for the cell count in assay [2] (setting [11]) and in assay [2] (setting [12]) were 8620 and 10300, respectively.
Take `CC1(C)C(=O)C=C[C@@]2(C)C1C=C[C@]1(C)C2CC[C@@]2(C)[C@H](c3ccoc3)OC(=O)C3OC321` (some centres undefined): in assay [1], the inhibition is -14.8% (inactive). Moreover, the luciferase signal in assay [3] was 40 AU (inactive).
On to `C=C(C)[C@@H]1CC[C@]2(CO)CC[C@]3(C)[C@H](CC[C@@H]4[C@@]5(C)CC[C@H](O)C(C)(C)[C@@H]5CC[C@]43C)[C@@H]12`, for which, in assay [6], the parasite load remaining is 104% (inactive). The viability in assay [6] was 78.6%. The inhibition in assay [1] was 1.58% (inactive). Also, the fold change in assay [2] (setting [9]) was 0.941 (inactive); in assay [2] (setting [10]) it was 0.65. For the same molecule, the cell count in assay [2] (setting [11]) came to 8530; in assay [2] (setting [12]) it was 9060. Also, the luciferase signal in assay [3] is 44 AU (inactive).
Turning to `C[C@H]1[C@H]2CC[C@H]3[C@@H]4CC=C5C[C@@H](N(C)C)CC[C@]5(C)[C@H]4CC[C@]23CN1C`, in assay [7], the fluorescence slope change is 56.7% (active). For the same molecule, the survival in assay [8] was 4.83 (inactive). For the same molecule, in assay [6], the parasite load remaining was 168% (inactive) and 68.7% (inactive). Moreover, the viability in assay [6] was 102% and 76.1%. Also, the inhibition in assay [1] is 13.8% (inactive). For the same molecule, the fold change in assay [2] (setting [9]) is 0.82 (inactive); in assay [2] (setting [10]), 1.54. In addition, the results for the cell count in assay [2] (setting [11]) and in assay [2] (setting [12]) were 8300 and 10100, respectively. Further, in assay [3], the luciferase signal was 40 AU (inactive).
With `COc1cc(C)c(C(=O)O)c(O)c1`, the inhibition in assay [1] was -0.391% (inactive). Further, in assay [3], the luciferase signal was 80 AU (inactive).
In the case of `O=C(OC[C@H]1O[C@@H](OC(=O)c2cc(O)c(O)c(OC(=O)c3cc(O)c(O)c(O)c3)c2)[C@H](OC(=O)c2cc(O)c(O)c(OC(=O)c3cc(O)c(O)c(O)c3)c2)[C@@H](OC(=O)c2cc(O)c(O)c(OC(=O)c3cc(O)c(O)c(O)c3)c2)[C@@H]1OC(=O)c1cc(O)c(O)c(OC(=O)c2cc(O)c(O)c(O)c2)c1)c1cc(O)c(O)c(OC(=O)c2cc(O)c(O)c(O)c2)c1`, the inhibition in assay [1] is 12.6% (inactive). Further, the remaining NAD in assay [4] is 10 nM (inactive). Further, the luciferase signal in assay [3] is 32 AU (inactive).
For `Nc1nc(N)c2nc(CNc3ccc(C(=O)N[C@@H](CCC(=O)O)C(=O)O)cc3)cnc2n1`, the inhibition in assay [1] was -4.2% (inactive). The remaining NAD in assay [4] was 10 nM (inactive).
For `CN(C)CC/C=C1/c2ccccc2Sc2ccc(Cl)cc21`, the fluorescence slope change in assay [7] is 115% (active). Further, the survival in assay [8] was 1.25 (inactive). In assay [6], the parasite load remaining was 63.4% (inactive) and the viability was 75.2%. Besides, in assay [1], the inhibition is -16.6% (inactive). In addition, in assay [4], the remaining NAD was 10 nM (inactive).
For the molecule `CC(C)C[C@@H]1NC(=O)[C@H](CCCN)NC(=O)[C@H](C(C)C)NC(=O)[C@H](Cc2ccc(O)cc2)N[C@@H](CCC(=O)O)C(=O)N[C@@H](CC(N)=O)C(=O)[C@@H](Cc2ccccc2)NC(=O)[C@H](Cc2ccccc2)NC(=O)[C@@H]2CCCN2C(=O)[C@@H](Cc2ccccc2)NC1=O`, the inhibition in assay [1] was 2.66% (inactive). Moreover, the remaining NAD in assay [4] is 10 nM (inactive).
